# PubChem BioAssay AID624351 (Southern Research Specialized Biocontainment Screening …, 2012)
# Among all 2,400 compounds or so, about 1,400 (58%) were called active.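 The calls were made as follows: active = inhibition of 30% or more at any tested dose; inconclusive = primary hits over the limit that were never retested; inactive = the rest.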 So high a share suggests a set chosen from earlier hits. Some of the results follow.
# Experiment: ADP Hunter readout inhibition without MgcRacGAP – biochemical, coupled enzyme counter-screen, artefact control for MgcRacGAP inhibitor project, dose response (AID 624351);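 also: signal is the ADP detection kit reading of free GDP without any GAP enzyme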
# Conditions: fluorescence, no MgcRacGAP; series mostly up to 80 µM
row,SMILES,IC50
1,c1ccc(-c2ccccc2OCCOCCN2CCOCC2)cc1,inactive
2,C=CCn1c(=O)/c(=C/c2ccc(O)cc2)s/c1=C(/C#N)c1nnc2n1CCCCC2,58.7 µM (active)
3,COc1ccc(NC(=O)Cn2nnc(C(=O)NCc3cccs3)c2N)cc1Cl,inactive
4,CN(CC(=O)NCc1ccccc1)Cc1cccc(F)c1,inactive
5,N#CC1=C(S)N(c2ccc(F)cc2)C(c2cccs2)NC1=O (stereo not drawn),inactive
6,Nc1nc2cc(S(=O)(=O)NC3=NCCCCC3)ccc2s1,inactive
7,COc1cc(/C=N/N=C(\N)c2nonc2N)ccc1O,30.3 µM (active)
8,C=CCc1cc(OC)ccc1OCCN1CC(C)OC(C)C1 (stereo not drawn),inactive
9,Oc1ccc(/C=N/Nc2cccc(Cl)n2)c(O)c1,25.6 µM (active)
10,Cc1cccc(-n2nc3c(c2NC(=O)c2ccco2)CSC3)c1C,inactive
11,Cc1ccc(/C=C/C(=O)Nc2ccc([N+](=O)[O-])c(NC(=O)/C=C/c3ccc(C)o3)c2)o1,inactive
12,CC[n+]1c(/C=C/N(C)c2ccccc2)oc2ccc(Cl)cc21,inactive
13,Oc1ccc(/C=N/Nc2cc(N3CCOCC3)nc(N3CCOCC3)n2)cc1O,75.5 µM (active)
14,O=S(=O)(/N=S1\CC=CCN1S(=O)(=O)c1ccccc1)c1ccccc1 (stereo not drawn),inactive
15,COc1cc(/C=N/NC(=O)c2nc(C)cc(C)n2)ccc1O,37.3 µM (active)
16,COc1ccc(NC(C)c2cc(Cl)ccc2O)cc1 (stereo not drawn),61.5 µM (active)
17,CCOc1cc(/C=N\NC(=O)c2c(C)nc3ccccn23)ccc1O,83.5 µM (active)
18,COc1cccc(C(=O)N2CCN(C3CCN(Cc4ccccc4)CC3)CC2)c1OC,inactive
19,CC1(C)OC(=O)C(=Cc2ccc(-c3ccc(S(N)(=O)=O)cc3)o2)C(=O)O1,inactive
20,Cc1cc(Cl)cc2sc(=S)[nH]c12,81.5 µM (active)
21,O=C1C=CC(=O)c2c(O)c(N3CCN(CCO)CC3)c(Cl)c(O)c21,inactive
22,C=CCc1cc(C=Nc2ccc(N3CCOCC3)cc2)cc(OCC)c1O,14.6 µM (active)
23,COc1ccc(C(=O)N2CCN(CCCc3ccccc3)CC2)cc1OC,inactive

row,SMILES,IC50
1,Oc1ccc(-c2csc(-c3cccnc3)n2)c(O)c1,43.4 µM (active)
2,CC(=O)N1CCN(c2ccc(Nc3ncnc4c3oc3ccccc34)cc2)CC1,42.5 µM (active)
3,CC(C(=O)N1CCCc2ccccc21)N1CCN(c2ccccn2)CC1 (stereo not drawn),inactive
4,CN(C)c1ccc(N=Cc2nc(-c3ccccc3)oc2OC(=O)c2ccccc2)cc1,inactive
5,C=CCc1cccc(C=Nc2cc(Br)ccc2O)c1O,16.2 µM (active)
6,C/C(=N\NC(=O)c1ccc(O)cc1)c1ccc2c(c1)Nc1ccccc1S2,41.1 µM (active)
7,COc1cc(/C=C/C(=O)OCC(=O)Nc2cccc(F)c2)ccc1O,41 µM (active)
8,COc1cc(/C=C(\C#N)c2nc3ccccc3[nH]2)ccc1O,14.8 µM (active)
9,Cc1cccc2c(N)c3c(nc12)N(C)CC3,inactive
10,CCOc1cc(/C=N/N2CCN(Cc3ccccc3)CC2)ccc1O,78.5 µM (active)
11,Cc1nc(Nc2ccc(O)cc2)c2c3c(sc2n1)CCCC3,27.9 µM (active)
12,O=C(O)c1cc(O)c2c(c1)[C@@H]([C@H]1c3cc(C(=O)O)cc(O)c3C(=O)c3c(O[C@@H]4O[C@H](CO)[C@@H](O)[C@H](O)[C@H]4O)cccc31)c1cccc(OC3O[C@H](CO)[C@@H](O)[C@H](O)[C@H]3O)c1C2=O (stereo partly drawn),inactive
13,COc1ccc(-c2ccc(CCC(=O)O)n2-c2ccc(O)cc2)cc1,inactive
14,CCN(Cc1ccccc1)C1CCN(Cc2ccc(SC)cc2)CC1,inactive
15,COc1ccc(CN2CCN(Cc3ccccc3F)CC2)cc1OC,inactive
16,CC(=O)N1CCN(c2ccc(N)cc2)CC1,13.5 µM (active)
17,O=C1C(Nc2ccc(O)cc2)=C/C(=N/S(=O)(=O)c2cccs2)c2ccccc21,50.8 µM (active)
18,CCC(=O)NC1=C(Cl)C(=O)C(NC(=O)CC)=C(Cl)C1=O,inactive
19,O=C1/C(=C\c2ccccc2)CN(C(=O)CCN2CCCCC2)C/C1=C/c1ccccc1,inactive
20,CCN1CCN(C(=S)NCC2CCCO2)CC1 (stereo not drawn),inactive
21,COc1ccc(CN2CCC(C(N)=O)CC2)cc1OCc1ccccc1,inactive
22,CN(C)C=NC1=NN(c2cccc(C(F)(F)F)c2)CC1,39.3 µM (active)
23,COC(=O)c1ccc2c(c1)C(C)(C)C(/C=C/c1ccc(OC)c(OC)c1OC)=[N+]2C,inactive

row,SMILES,IC50
1,CC(C)(C)N1C(=O)c2ccc(C(=O)Nc3ccc(O)cc3)cc2C1=O,29.7 µM (active)
2,O=S(=O)(O)c1cc(O)c(N=Nc2ccc(O)cc2O)c2ccccc12,30.7 µM (active)
3,C=CCc1cc(Cl)ccc1OCCn1ccnc1,inactive
4,CCN1CCN(c2ccc(N=Cc3ccc(O)cc3O)cc2)CC1,38.2 µM (active)
5,COc1cc(/C=N/NC(=O)c2ccccc2)ccc1O,29.6 µM (active)
6,CC1=NN(c2ccccc2)C(=O)/C1=C/C=C/C=C/N(C)C,68.9 µM (active)
7,O=C(CSc1nnnn1C1CC1)N1CCN(c2ccc(O)cc2)CC1,31.5 µM (active)
8,COc1cc(/C=C2/SC(=S)N(c3c(C)n(C)n(-c4ccccc4)c3=O)C2=O)ccc1O,48.2 µM (active)
9,O=C(N/N=C/c1ccc(O)cc1)c1csc2ccccc12,43.1 µM (active)
10,COc1cc(CNCc2cc(OC)c(OC)c(OC)c2)cc(OC)c1,inactive
11,COc1ccc(-n2c(=O)c3c4c(sc3n3c(=S)[nH]nc23)CCCC4)cc1,30.3 µM (active)
12,CN1C(=O)/C(=C/C=C2\SCCN2C)N(C)C1=S,26.6 µM (active)
13,CCCCNc1nc(=S)[nH]c2cc(OC)c(OC)cc12,68.9 µM (active)
14,CC1CN(CCCCN2C(=O)c3ccccc3C2=O)CC(C)O1 (stereo not drawn),inactive
15,CCn1c(=O)c(C(=O)CN(C)Cc2cccc(OC)c2OC)c(N)n(Cc2ccccc2)c1=O,inactive
16,O=C(O)c1ccc(COc2ccccc2C=C2C(=O)c3ccccc3C2=O)cc1,inactive
17,O=C(Cn1sc2ccccc2c1=O)Nc1ccccc1,inactive
18,COc1ccc(CN2CCN(Cc3ccc(Br)cc3)CC2)c(OC)c1OC,inactive
19,COc1cc(/C=C/C(=O)OCC(=O)NC(=O)NC(C)C)ccc1O,42.8 µM (active)
20,O=C(Oc1ccc2c(c1)OCO2)c1ccc(Br)c(S(=O)(=O)N2CCOCC2)c1,inactive
21,Cc1cc(C)n(CCC(=O)N/N=C/c2ccc(O)cc2)n1,74.1 µM (active)
22,COc1ccc(CNCC(=O)Nc2ccccc2-n2cccc2)cc1,inactive
